Laboratory results reported in article PMC4336329 (PLoS ONE, 2015).
The campaign covered roughly 310,000 compounds. About 14,000 (4.5%) showed an effect of 50% or more. Effects have a minus sign here. What follows is part of a selection rich in strong results, with near analogues and random picks from the rest.
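Further: peak tail current of the secondary pulse compared with the same well before compound.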

The molecules below were run against human ether-à-go-go-related gene (hERG) potassium channel (human, UniProt Q12809) (assay: primary screen, population patch clamp on CHO cells stably expressing hERG; higher = less effect of the substance).
human ether-à-go-go-related gene (hERG) potassium channel, sequence (Q12809 whole entry, looked up): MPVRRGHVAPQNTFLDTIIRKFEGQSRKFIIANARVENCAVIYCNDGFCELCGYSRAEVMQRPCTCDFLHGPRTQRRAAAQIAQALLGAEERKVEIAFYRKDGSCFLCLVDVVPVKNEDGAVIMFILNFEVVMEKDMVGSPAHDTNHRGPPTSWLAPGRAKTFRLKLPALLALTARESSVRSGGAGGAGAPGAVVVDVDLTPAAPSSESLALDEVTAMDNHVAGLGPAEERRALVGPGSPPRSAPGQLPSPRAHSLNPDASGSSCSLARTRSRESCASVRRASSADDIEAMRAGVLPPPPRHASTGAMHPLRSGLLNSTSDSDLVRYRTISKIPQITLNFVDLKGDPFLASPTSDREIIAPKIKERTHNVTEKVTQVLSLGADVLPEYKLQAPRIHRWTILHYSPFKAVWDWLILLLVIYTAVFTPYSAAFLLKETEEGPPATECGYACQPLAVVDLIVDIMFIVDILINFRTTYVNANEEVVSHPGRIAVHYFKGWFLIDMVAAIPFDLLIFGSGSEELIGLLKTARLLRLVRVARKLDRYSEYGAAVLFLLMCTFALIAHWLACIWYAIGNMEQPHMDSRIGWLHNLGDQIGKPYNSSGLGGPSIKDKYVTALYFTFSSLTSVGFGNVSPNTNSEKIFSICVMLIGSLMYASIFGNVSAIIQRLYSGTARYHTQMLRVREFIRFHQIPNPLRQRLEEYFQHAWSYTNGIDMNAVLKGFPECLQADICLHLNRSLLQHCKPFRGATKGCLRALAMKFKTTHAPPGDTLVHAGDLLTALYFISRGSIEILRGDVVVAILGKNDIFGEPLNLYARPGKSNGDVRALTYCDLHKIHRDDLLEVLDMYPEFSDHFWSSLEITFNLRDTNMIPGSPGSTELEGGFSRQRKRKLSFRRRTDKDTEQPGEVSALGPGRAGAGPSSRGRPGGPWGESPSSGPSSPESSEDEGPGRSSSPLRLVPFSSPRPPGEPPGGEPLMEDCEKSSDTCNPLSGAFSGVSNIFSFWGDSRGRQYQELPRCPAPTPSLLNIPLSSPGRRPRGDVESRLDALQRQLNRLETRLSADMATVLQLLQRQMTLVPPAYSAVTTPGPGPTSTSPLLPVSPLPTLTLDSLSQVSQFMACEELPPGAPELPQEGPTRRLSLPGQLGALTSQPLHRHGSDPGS
For `Cc1cc(C)n(S(=O)(=O)c2cccc([N+](=O)[O-])c2)n1`, the “hERG current change (%, negative = inhibition) at 10uM” value was 3.73%. For `Cc1nc2cc(-c3ccccc3)nn2c(C)c1CCC(=O)NC(C)c1ccc2c(c1)OCCO2` (centres unmarked), the “hERG current change (%, negative = inhibition) at 10uM” value was -50.8%. In the case of `Cn1c(=O)c2c(nc(CN3CCN(C(=O)c4ccco4)CC3)n2Cc2ccccc2)n(C)c1=O`, the “hERG current change (%, negative = inhibition) at 10uM” value is reported as -40.7%. In the case of `C=CCn1c(COc2ccccc2)nnc1SCc1ccc(C#N)cc1`, the “hERG current change (%, negative = inhibition) at 10uM” value is reported as -68.2%. With `CC(C)CCNC(=O)C(c1ccco1)N(CCCO)C(=O)Cn1nnc(-c2ccc(F)cc2)n1` (centres unmarked) the “hERG current change (%, negative = inhibition) at 10uM” value was -20.2%. `CC(C)=C1C2CCC1C1C(=O)N(c3nccs3)C(=O)C21` (centres unmarked) was tested, and the “hERG current change (%, negative = inhibition) at 10uM” value was 33%. In the case of `O=[N+]([O-])c1cc([N+](=O)[O-])c2nonc2c1Nc1ccccc1O`, the “hERG current change (%, negative = inhibition) at 10uM” value is reported as 10.3%. In the case of `Cc1cc(NC(=O)COC(=O)c2cc(S(=O)(=O)N(C)c3ccccc3)ccc2Cl)no1`, the “hERG current change (%, negative = inhibition) at 10uM” value is reported as 0.766%. `O=C(O)C(=O)O.c1ccc(CNCCc2ccc3c(c2)OCO3)nc1` was tested, and the “hERG current change (%, negative = inhibition) at 10uM” value was 2.74%. In the case of `COc1ccc(N(CC(=O)Nc2cccc(C(C)=O)c2)S(C)(=O)=O)cc1OC`, the “hERG current change (%, negative = inhibition) at 10uM” value is reported as -10.5%. `CN(c1ccc(OCC(=O)OCC(=O)Nc2c(F)c(F)c(F)c(F)c2F)cc1)S(=O)(=O)c1ccc(F)cc1` was tested, and the “hERG current change (%, negative = inhibition) at 10uM” value was 8.61%. With `COc1cccc(CNC(=O)CSc2ccc(-c3ccco3)nn2)c1` the “hERG current change (%, negative = inhibition) at 10uM” value was 2.15%. With `CCN(CC)CCCN=Cc1c(O)n(Cc2ccccc2)c(=O)c2ccccc12` the “hERG current change (%, negative = inhibition) at 10uM” value was -76.7%. `O=C(O)CN1C(=O)Nc2ccc(Br)cc2C1c1ccccc1` (centres unmarked) was tested, and the “hERG current change (%, negative = inhibition) at 10uM” value was -3.51%. `C=CCNCC(O)COc1ccc(C(C)=O)cc1OC.O=C(O)C(=O)O` (centres unmarked) was tested, and the “hERG current change (%, negative = inhibition) at 10uM” value was -6.16%. `CCOC(=O)C1(Cc2ccc(OC)cc2)CCN(C(=O)c2cncs2)CC1` was tested, and the “hERG current change (%, negative = inhibition) at 10uM” value was -17.6%. With `O=C(CSc1nnc2scc(-c3ccc(Cl)cc3)n12)NCc1ccco1` the “hERG current change (%, negative = inhibition) at 10uM” value was -15.9%. With `CN(C)Cc1c(C(=O)N/N=C/CCc2ccccc2)nnn1-c1nonc1N` the “hERG current change (%, negative = inhibition) at 10uM” value was -31.1%. `O=C(NCC(=O)N1CCN(c2ccc(C(F)(F)F)cn2)CC1)c1ccc(Br)o1` was tested, and the “hERG current change (%, negative = inhibition) at 10uM” value was -71.8%. With `COc1ccc(C(=O)NC(=S)Nc2nc(C)cc(C)n2)cc1Br` the “hERG current change (%, negative = inhibition) at 10uM” value was 23.1%. With `COc1cccc(C(=O)N(C)CC2CCN(CCc3cccc(C(F)(F)F)c3)CC2)c1` the “hERG current change (%, negative = inhibition) at 10uM” value was -70.8%. `CN1CCN(c2ccccc2NC(=O)c2ccc(N3CCCC3)c([N+](=O)[O-])c2)CC1` was tested, and the “hERG current change (%, negative = inhibition) at 10uM” value was -48.5%. In the case of `COc1ccc(C2C(C#N)=C(C)NC3=C2C(=O)CC(C)(C)C3)c(OC)c1` (centres unmarked), the “hERG current change (%, negative = inhibition) at 10uM” value is reported as -6.3%. For `COc1ccc(F)c(CN2CCC(n3nccc3NC(=O)C3CCOC3)CC2)c1` (centres unmarked), the “hERG current change (%, negative = inhibition) at 10uM” value was 5.47%. For `CCCc1ccc(OCC(=O)NNC(=O)c2cccnc2)cc1`, the “hERG current change (%, negative = inhibition) at 10uM” value was -10.9%. `CSCCC(NC(=O)c1ccccc1Cl)C(=O)N1CCN(C(C)=O)CC1` (centres unmarked) was tested, and the “hERG current change (%, negative = inhibition) at 10uM” value was -26.9%. In the case of `CCc1noc(C)c1C(=O)Nc1nnc(C(CC)CC)s1`, the “hERG current change (%, negative = inhibition) at 10uM” value is reported as -16.9%. For `COc1ccc(N2CCN(CCCNC(=O)CCCn3c(=O)[nH]c4ccsc4c3=O)CC2)cc1`, the “hERG current change (%, negative = inhibition) at 10uM” value was -9.7%. For `CCCCNS(=O)(=O)c1ccc(S(=O)(=O)NCc2ccncc2)cc1`, the “hERG current change (%, negative = inhibition) at 10uM” value was -9.06%. In the case of `COc1ccccc1C(=O)NNC1=C(C(=O)C(F)(F)F)CCC1`, the “hERG current change (%, negative = inhibition) at 10uM” value is reported as -2.03%. In the case of `Cc1ccc(C)c(N(C)S(=O)(=O)c2cccc3nsnc23)c1`, the “hERG current change (%, negative = inhibition) at 10uM” value is reported as -18.4%. `O=S(=O)(c1ccc(F)cc1)N1CCN(c2nc(-c3cccnc3)nc3ccccc23)CC1` was tested, and the “hERG current change (%, negative = inhibition) at 10uM” value was -72%. With `COc1ccccc1OCCNC(=O)/C=C/c1ccc([N+](=O)[O-])cc1` the “hERG current change (%, negative = inhibition) at 10uM” value was -49.2%. For `COc1cccc(C(=O)NCC2CCCN2S(=O)(=O)c2ccccc2)c1` (centres unmarked), the “hERG current change (%, negative = inhibition) at 10uM” value was 2.72%. With `O=c1n(-c2ccc(Br)cc2)cnn1-c1ncccc1[N+](=O)[O-]` the “hERG current change (%, negative = inhibition) at 10uM” value was -22.1%. With `CC(C)Oc1cccc(NC(=O)c2cnccc2C(F)(F)F)c1` the “hERG current change (%, negative = inhibition) at 10uM” value was -0.311%. With `Cc1ccc(-c2csc3nnc(SCC(=O)N4CCN(Cc5ccccc5)CC4)n23)cc1` the “hERG current change (%, negative = inhibition) at 10uM” value was -55.3%. For `Cl.Clc1ccc(CN2C3=NCCCN3c3ccccc32)cc1`, the “hERG current change (%, negative = inhibition) at 10uM” value was -75.1%. For `COCCNC(=O)c1onc(CSc2ccccc2)c1C(=O)O`, the “hERG current change (%, negative = inhibition) at 10uM” value was 7.09%. For `Cc1ccc(C(=O)NCCNC(=O)c2ccccn2)cc1`, the “hERG current change (%, negative = inhibition) at 10uM” value was 12.9%. For `C=CCN1C(=O)c2ccc(C(=O)N(C)CC(=O)Nc3ccc(Br)cc3C)cc2C1=O`, the “hERG current change (%, negative = inhibition) at 10uM” value was -52.5%. For `O=C(CCNc1ccc(Cc2ccncc2)cc1)c1ccc([N+](=O)[O-])cc1`, the “hERG current change (%, negative = inhibition) at 10uM” value was -56.8%. In the case of `CCOc1ccc(S(=O)(=O)N2CCC(C(=O)NCc3ccccn3)CC2)cc1`, the “hERG current change (%, negative = inhibition) at 10uM” value is reported as -25.9%. For `CCN1CCN(S(=O)(=O)Cc2ccccc2)CC1`, the “hERG current change (%, negative = inhibition) at 10uM” value was 8.52%. `COc1cc(OC)cc(C(=O)NCCCCc2ccccc2)c1` was tested, and the “hERG current change (%, negative = inhibition) at 10uM” value was -56%. For `CCOC(=O)c1c(S(=O)(=O)NCC(C)c2ccccc2)c(C)n(C)c1C` (centres unmarked), the “hERG current change (%, negative = inhibition) at 10uM” value was -17.8%. `Cc1cnc(C(=O)OCC(=O)N2CCN(S(=O)(=O)c3ccc(Cl)cc3)CC2)cn1` was tested, and the “hERG current change (%, negative = inhibition) at 10uM” value was 4.81%.
